Holding throughout (assay): DAPPL (digital affinity profiling via proximity ligation, sequencing); 10 mM Tris-HCl pH 7.5, 50 mM NaCl, 1 mM DTT, 4% glycerol, room temperature, 30 min; GST-TFs on glutathione beads, 16-mer random dsDNA library, 0.1% formaldehyde crosslink after washing; high values mean tight binding
Test [1] has as its target T1, FEV (Homo sapiens, UniProt Q99581 1-238).
T1 sequence: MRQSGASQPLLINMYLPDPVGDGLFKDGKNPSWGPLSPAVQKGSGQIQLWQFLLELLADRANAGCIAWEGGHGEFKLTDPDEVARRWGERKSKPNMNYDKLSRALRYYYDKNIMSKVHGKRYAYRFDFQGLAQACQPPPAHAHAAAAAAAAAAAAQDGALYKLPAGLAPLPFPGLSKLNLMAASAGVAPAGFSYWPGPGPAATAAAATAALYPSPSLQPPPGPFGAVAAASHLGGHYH
Conditions: protein: recombinant; tags: N-terminal GST; dsDNA, one strand shown. The gist of the method:
(§1)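 Human transcription factors carrying a GST fusion were produced in yeast, bound to glutathione beads, tagged with DNA barcodes and pooled together with a tag-only sample. Each pool was held with 200 nmole of a random double-stranded 16-mer DNA library in Tris/NaCl/DTT/glycerol buffer for 30 min at room temperature, then washed, crosslinked in 0.1% formaldehyde, proximity-ligated with BsaI/T4 ligase (1 h, 37 °C), PCR-amplified and sequenced on an Illumina NextSeq500. Binding signal is the read frequency of each hexamer for a given factor divided by its frequency in the tag-only sample.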

Test [2] deals with ETV5 (Homo sapiens, UniProt P41161 1-510). Conditions: protein: recombinant; tags: N-terminal GST; dsDNA, one strand shown. The essentials: as §1
Test [3] has as its target HSF1 (Homo sapiens, UniProt Q00613 1-529). The conditions noted are these: protein: recombinant; tags: N-terminal GST; chain copies: 3; dsDNA, one strand shown. The essentials:
as §1

Test [4] deals with T2, SPIC (Homo sapiens, UniProt Q8N5J4 1-248).
T2 sequence: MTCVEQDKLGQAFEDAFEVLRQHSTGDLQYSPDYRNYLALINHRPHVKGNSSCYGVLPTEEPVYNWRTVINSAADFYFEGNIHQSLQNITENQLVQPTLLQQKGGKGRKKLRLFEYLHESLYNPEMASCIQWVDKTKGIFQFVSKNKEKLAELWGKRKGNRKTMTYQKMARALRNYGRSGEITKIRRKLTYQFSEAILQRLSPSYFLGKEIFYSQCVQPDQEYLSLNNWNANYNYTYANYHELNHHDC
Conditions: protein: recombinant; tags: N-terminal GST; dsDNA, one strand shown. The essentials: as §1

In test [5] the target is ELF4 (Homo sapiens, UniProt Q99607 1-663). Conditions: protein: recombinant; tags: N-terminal GST; dsDNA, one strand shown. The gist of the method:
as §1

Test [6] deals with T3, ELK4 (Homo sapiens, UniProt P28324-2 1-405).
T3 sequence: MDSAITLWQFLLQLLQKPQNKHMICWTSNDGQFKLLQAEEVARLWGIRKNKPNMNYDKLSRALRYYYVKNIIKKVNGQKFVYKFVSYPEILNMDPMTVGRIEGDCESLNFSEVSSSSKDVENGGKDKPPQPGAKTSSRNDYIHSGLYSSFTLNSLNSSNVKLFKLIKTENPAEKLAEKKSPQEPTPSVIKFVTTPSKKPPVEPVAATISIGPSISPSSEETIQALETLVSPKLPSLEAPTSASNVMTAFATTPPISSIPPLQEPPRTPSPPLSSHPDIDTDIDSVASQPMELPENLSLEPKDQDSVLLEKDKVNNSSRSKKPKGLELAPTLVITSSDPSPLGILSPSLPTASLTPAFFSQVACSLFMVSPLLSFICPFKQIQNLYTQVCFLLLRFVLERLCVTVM
Conditions: protein: recombinant; tags: N-terminal GST; dsDNA, one strand shown. The essentials:
as §1

In test [7] the target is T4, ETV2 (Homo sapiens, UniProt O00321 1-342).
T4 sequence: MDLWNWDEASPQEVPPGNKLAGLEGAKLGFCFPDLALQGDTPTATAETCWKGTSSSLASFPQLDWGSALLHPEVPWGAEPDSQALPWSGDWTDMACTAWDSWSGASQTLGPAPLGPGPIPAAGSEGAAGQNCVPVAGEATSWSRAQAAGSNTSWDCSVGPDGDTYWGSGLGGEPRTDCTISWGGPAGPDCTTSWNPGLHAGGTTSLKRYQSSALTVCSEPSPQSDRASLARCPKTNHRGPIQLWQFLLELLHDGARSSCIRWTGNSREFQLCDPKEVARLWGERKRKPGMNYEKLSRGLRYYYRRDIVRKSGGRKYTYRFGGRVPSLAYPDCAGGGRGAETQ
Conditions: protein: recombinant; tags: N-terminal GST; dsDNA, one strand shown. The gist of the method:
as §1

Test [8] concerns the target T5, ELF3 (Homo sapiens, UniProt P78545 1-371).
T5 sequence: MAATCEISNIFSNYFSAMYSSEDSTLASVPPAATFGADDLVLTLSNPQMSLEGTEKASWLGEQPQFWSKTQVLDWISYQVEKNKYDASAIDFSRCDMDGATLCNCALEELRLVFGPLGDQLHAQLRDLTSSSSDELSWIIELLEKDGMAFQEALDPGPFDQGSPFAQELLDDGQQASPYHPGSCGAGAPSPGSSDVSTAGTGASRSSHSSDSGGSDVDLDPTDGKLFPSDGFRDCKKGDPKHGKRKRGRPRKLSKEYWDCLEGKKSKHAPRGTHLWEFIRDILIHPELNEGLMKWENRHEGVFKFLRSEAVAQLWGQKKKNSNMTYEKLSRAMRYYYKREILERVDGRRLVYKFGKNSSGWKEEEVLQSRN
Conditions: protein: recombinant; tags: N-terminal GST; dsDNA, one strand shown. The essentials: as §1

Test [9] has as its target CRX (Homo sapiens, UniProt O43186 1-299). Conditions: protein: recombinant; tags: N-terminal GST; dsDNA, one strand shown. The essentials: as §1
Test [10] addresses ETV1 (Homo sapiens, UniProt P50549 1-477). The conditions noted are these: protein: recombinant; tags: N-terminal GST; dsDNA, one strand shown. The essentials:
as §1

In test [11] the target is T6, ERF (Homo sapiens, UniProt P50548 1-548).
T6 sequence: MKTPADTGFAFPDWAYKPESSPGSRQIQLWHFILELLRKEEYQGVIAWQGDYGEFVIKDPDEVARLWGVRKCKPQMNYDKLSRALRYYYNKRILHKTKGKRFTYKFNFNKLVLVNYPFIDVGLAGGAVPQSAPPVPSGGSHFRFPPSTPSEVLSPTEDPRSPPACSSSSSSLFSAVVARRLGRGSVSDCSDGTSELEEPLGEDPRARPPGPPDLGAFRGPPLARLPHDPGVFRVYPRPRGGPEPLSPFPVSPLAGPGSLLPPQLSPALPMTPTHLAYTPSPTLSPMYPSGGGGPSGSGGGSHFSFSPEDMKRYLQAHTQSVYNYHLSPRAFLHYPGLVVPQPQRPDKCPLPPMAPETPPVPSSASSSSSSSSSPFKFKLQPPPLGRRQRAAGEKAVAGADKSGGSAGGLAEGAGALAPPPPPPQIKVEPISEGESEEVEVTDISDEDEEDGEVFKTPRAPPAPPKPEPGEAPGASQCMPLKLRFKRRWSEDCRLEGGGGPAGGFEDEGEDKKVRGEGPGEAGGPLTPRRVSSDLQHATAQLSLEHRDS
Conditions: protein: recombinant; tags: N-terminal GST; dsDNA, one strand shown. The essentials:
as §1

For test [12], the target named is T7, ETV3L (Homo sapiens, UniProt Q6ZN32 1-361).
T7 sequence: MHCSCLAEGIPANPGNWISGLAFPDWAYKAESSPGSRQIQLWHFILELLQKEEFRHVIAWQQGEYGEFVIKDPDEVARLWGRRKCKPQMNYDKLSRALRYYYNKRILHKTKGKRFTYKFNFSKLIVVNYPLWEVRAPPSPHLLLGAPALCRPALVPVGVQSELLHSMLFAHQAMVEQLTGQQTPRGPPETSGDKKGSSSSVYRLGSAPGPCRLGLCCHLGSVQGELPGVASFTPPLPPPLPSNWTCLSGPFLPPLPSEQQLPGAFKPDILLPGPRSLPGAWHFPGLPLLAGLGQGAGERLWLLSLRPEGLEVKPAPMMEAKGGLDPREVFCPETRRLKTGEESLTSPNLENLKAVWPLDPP
Conditions: protein: recombinant; tags: N-terminal GST; dsDNA, one strand shown. The gist of the method:
as §1

The target of test [13] is T8, ETS2 (Homo sapiens, UniProt P15036 1-469).
T8 sequence: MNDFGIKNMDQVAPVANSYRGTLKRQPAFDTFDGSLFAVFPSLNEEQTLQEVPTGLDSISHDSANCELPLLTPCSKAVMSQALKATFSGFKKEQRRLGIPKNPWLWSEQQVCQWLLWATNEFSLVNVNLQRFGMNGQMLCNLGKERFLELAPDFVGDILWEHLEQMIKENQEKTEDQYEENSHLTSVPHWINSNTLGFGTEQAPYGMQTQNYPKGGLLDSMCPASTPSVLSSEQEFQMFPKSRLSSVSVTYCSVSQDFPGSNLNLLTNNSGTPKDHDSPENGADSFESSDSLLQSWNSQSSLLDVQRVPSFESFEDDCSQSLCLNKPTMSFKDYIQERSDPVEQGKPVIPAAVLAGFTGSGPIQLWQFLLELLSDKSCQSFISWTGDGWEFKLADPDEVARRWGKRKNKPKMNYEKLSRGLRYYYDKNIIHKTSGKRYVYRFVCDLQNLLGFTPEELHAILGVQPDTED
Conditions: protein: recombinant; tags: N-terminal GST; dsDNA, one strand shown. The essentials: as §1

Test [14] concerns the target T9, SPDEF (Homo sapiens, UniProt O95238 1-335).
T9 sequence: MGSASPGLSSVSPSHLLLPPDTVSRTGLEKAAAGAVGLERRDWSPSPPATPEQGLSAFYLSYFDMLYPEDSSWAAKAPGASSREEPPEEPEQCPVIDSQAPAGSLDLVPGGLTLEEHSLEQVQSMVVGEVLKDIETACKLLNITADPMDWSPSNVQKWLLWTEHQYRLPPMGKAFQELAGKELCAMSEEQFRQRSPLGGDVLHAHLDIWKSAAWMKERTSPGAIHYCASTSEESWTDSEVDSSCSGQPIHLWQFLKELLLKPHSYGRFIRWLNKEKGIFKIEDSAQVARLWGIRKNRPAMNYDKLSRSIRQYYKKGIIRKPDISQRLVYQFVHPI
The conditions noted are these: protein: recombinant; tags: N-terminal GST; dsDNA, one strand shown. The essentials: as §1

Test [15] has as its target T10, ETV7 (Homo sapiens, UniProt Q9Y603 1-341).
T10 sequence: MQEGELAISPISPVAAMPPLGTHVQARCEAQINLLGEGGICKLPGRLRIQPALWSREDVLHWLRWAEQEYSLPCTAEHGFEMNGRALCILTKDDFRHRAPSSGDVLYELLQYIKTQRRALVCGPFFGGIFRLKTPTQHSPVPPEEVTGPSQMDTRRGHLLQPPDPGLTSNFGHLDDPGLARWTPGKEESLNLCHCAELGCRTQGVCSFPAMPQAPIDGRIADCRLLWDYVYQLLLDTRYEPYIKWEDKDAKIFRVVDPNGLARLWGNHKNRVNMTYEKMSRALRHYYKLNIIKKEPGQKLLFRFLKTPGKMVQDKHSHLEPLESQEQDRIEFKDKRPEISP
The conditions noted are these: protein: recombinant; tags: N-terminal GST; dsDNA, one strand shown. The essentials: as §1

Test [16] concerns the target T11, ELF5 (Homo sapiens, UniProt Q9UKW6-2 1-255).
T11 sequence: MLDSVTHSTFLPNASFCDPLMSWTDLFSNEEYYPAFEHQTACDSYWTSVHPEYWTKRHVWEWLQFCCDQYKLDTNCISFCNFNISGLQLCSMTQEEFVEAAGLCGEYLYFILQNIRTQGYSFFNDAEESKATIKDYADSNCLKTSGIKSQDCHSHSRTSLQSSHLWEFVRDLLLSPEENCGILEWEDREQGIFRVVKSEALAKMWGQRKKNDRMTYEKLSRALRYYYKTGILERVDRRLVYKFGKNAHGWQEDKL
Conditions: protein: recombinant; tags: N-terminal GST; dsDNA, one strand shown. The gist of the method: as §1

The target in test [17] is T12, ETV3 (Homo sapiens, UniProt P41162-2 1-143).
T12 sequence: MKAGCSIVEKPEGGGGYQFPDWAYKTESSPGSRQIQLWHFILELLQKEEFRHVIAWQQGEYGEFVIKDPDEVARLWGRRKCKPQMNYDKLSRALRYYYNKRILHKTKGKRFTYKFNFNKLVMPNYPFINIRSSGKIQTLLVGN
The conditions noted are these: protein: recombinant; tags: N-terminal GST; dsDNA, one strand shown. The essentials:
as §1

Test [18] deals with ETV6 (Homo sapiens, UniProt P41212 1-452). Conditions: protein: recombinant; tags: N-terminal GST; dsDNA, one strand shown. The essentials: as §1
ETV6, sequence (P41212 whole entry): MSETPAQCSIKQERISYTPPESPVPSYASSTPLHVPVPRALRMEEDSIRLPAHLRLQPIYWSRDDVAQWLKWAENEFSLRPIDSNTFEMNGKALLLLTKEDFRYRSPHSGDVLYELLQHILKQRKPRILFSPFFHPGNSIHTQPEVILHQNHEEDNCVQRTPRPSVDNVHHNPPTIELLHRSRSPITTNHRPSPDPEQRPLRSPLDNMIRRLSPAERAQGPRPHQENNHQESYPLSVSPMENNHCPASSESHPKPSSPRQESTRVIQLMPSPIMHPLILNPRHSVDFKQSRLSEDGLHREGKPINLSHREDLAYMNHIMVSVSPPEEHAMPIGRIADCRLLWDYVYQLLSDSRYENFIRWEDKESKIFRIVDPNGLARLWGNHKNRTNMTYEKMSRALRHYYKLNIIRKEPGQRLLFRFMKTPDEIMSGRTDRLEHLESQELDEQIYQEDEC

CRX, sequence (O43186 whole entry): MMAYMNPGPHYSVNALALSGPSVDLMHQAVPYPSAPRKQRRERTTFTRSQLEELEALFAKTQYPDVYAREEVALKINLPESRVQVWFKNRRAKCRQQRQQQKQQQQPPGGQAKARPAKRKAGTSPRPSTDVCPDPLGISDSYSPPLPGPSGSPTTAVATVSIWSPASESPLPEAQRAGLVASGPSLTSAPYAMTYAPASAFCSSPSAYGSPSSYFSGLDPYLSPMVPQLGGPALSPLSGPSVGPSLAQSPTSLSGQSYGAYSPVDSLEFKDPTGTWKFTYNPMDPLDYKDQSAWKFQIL
ELF4, sequence (Q99607 whole entry): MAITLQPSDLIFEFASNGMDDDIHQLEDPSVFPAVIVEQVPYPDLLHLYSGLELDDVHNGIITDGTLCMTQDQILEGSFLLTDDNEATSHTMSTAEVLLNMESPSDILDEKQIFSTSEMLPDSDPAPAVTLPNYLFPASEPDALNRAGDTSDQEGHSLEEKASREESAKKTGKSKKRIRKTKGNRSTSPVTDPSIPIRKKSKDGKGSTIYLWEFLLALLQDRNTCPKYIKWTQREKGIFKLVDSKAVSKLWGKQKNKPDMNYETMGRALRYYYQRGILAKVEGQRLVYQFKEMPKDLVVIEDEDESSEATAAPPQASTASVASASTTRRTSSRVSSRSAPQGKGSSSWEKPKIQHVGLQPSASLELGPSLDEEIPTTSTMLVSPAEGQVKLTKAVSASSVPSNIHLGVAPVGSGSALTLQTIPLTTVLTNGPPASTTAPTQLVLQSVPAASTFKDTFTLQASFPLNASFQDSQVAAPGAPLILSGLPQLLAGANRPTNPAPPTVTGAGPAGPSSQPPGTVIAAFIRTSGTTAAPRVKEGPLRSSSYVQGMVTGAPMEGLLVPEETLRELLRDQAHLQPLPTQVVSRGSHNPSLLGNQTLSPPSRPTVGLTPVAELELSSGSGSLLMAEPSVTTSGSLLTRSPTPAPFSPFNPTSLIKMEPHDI
ETV1, sequence (P50549 whole entry): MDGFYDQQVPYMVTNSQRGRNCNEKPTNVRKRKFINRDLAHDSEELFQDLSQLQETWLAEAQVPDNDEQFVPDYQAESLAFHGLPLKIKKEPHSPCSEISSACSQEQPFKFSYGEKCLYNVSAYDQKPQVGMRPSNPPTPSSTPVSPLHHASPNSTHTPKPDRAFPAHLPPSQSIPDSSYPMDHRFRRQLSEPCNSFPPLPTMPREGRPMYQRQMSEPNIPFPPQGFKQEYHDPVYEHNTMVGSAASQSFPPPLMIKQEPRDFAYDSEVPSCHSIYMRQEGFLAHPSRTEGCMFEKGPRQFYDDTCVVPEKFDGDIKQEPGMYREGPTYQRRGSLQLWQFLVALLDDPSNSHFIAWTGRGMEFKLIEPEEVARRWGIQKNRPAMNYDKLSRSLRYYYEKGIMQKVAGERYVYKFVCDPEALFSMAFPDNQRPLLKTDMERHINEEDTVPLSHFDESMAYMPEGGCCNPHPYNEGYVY
ETV5, sequence (P41161 whole entry): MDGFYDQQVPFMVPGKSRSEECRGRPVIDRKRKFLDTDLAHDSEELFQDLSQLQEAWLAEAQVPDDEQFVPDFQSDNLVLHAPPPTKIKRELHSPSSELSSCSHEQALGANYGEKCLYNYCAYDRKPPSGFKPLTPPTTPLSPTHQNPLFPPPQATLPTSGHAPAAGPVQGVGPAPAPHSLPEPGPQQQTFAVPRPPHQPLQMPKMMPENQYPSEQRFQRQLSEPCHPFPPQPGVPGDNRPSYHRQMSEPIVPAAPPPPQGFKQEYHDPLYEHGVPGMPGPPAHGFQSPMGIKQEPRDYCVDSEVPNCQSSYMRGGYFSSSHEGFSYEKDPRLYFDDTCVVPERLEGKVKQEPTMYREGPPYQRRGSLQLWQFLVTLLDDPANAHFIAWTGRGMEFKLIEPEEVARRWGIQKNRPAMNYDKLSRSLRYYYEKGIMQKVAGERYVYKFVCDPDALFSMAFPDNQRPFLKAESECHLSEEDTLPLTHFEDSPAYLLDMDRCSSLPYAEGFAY
HSF1, sequence (Q00613 whole entry): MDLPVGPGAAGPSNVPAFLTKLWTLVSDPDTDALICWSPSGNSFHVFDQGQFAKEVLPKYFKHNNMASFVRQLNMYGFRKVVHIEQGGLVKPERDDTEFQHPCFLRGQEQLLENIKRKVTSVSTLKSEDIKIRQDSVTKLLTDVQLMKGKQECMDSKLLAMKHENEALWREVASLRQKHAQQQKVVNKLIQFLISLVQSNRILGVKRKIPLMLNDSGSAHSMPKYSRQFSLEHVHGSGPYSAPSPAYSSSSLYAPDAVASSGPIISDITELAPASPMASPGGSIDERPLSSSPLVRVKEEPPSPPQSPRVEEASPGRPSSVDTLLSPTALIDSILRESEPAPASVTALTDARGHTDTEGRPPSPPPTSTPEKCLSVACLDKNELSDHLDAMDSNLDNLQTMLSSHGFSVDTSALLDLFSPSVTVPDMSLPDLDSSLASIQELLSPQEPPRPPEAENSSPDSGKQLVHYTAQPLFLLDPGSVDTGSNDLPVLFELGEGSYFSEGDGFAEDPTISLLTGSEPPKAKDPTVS

Consider TGGTAA, for which the binding signal in test [1] is 1.15 fold enrichment (6-mer frequency, TF over GST control); in [2], 1.23 fold enrichment (6-mer frequency, TF over GST control); in [3], 1.45 fold enrichment (6-mer frequency, TF over GST control); in test [4], 1.09 fold enrichment (6-mer frequency, TF over GST control); in test [5], 1.23 fold enrichment (6-mer frequency, TF over GST control); in test [6], 1.39 fold enrichment (6-mer frequency, TF over GST control). Further, the binding signal in test [7] is 1.3 fold enrichment (6-mer frequency, TF over GST control); in test [8] it was 1.15 fold enrichment (6-mer frequency, TF over GST control); in test [9], 1.51 fold enrichment (6-mer frequency, TF over GST control); in [10], 1.27 fold enrichment (6-mer frequency, TF over GST control); in test [11] it was 1.27 fold enrichment (6-mer frequency, TF over GST control); in test [12], 1.25 fold enrichment (6-mer frequency, TF over GST control). The binding signal is 1.32 fold enrichment (6-mer frequency, TF over GST control) in test [13]; 1.19 fold enrichment (6-mer frequency, TF over GST control) in test [14]; 1.4 fold enrichment (6-mer frequency, TF over GST control) in test [15]; 1.23 fold enrichment (6-mer frequency, TF over GST control) in test [16]; 1.15 fold enrichment (6-mer frequency, TF over GST control) in test [17]; 1.25 fold enrichment (6-mer frequency, TF over GST control) in [18].

The record behind these values is article PMC7862700, “An all-to-all approach to the identification of sequence-specific readers for epigenetic DNA modifications on cytosine”.
